CYP2C9 act: human CYP2C9 activators, primary screen, biochemical, luminescence; 96,000 tested, 1.4% active; recombinant CYP2C9, luciferin-H conversion; hits give high values; factor 1 = untreated enzyme, 0 = blocked; Cytochrome P450 2C9 (Homo sapiens), P11712; AID 1024, 2008; activation factor at 5 µM;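 active means activation factor of 2 or more for CYP2C9 at a 5 µM dose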;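 further: 0 = sulfaphenazole-blocked wells and 1 = vehicle-only wells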
CYP2C19 activ: human CYP2C19 activators, primary screen, biochemical, luminescence; activation factor at 5 µM; Cytochrome P450 2C19 (Homo sapiens), P33261; 96,000 tested, under 10 active; AID 1025, 2008; recombinant CYP2C19, luciferin-H EGE luminescence; hits give high values; 0 = fully inhibited enzyme, 1 = untreated enzyme;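 active means activation factor of at least 2 at 5 µM in the primary screen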;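 further: 0 = wells with 2.5 mM tranylcypromine and 1 = vehicle-only wells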
CD11b adhes inh: inhibitors of CD11b/CD18 adhesion to fibrinogen, primary screen, K562 cells, luminescence. Integrin beta-2 (Homo sapiens) + Integrin alpha-M (Homo sapiens), P05107+P11215. ATPlite luminescence; Mn2+ added to activate the integrin. inhibition, % at 10 µM. 93,000 tested, 0.54% active;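 active means primary inhibition of 50% or more at 10 µM, then 40% or more on retest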
Target sequence (P05107 whole entry, looked up, other chains not shown): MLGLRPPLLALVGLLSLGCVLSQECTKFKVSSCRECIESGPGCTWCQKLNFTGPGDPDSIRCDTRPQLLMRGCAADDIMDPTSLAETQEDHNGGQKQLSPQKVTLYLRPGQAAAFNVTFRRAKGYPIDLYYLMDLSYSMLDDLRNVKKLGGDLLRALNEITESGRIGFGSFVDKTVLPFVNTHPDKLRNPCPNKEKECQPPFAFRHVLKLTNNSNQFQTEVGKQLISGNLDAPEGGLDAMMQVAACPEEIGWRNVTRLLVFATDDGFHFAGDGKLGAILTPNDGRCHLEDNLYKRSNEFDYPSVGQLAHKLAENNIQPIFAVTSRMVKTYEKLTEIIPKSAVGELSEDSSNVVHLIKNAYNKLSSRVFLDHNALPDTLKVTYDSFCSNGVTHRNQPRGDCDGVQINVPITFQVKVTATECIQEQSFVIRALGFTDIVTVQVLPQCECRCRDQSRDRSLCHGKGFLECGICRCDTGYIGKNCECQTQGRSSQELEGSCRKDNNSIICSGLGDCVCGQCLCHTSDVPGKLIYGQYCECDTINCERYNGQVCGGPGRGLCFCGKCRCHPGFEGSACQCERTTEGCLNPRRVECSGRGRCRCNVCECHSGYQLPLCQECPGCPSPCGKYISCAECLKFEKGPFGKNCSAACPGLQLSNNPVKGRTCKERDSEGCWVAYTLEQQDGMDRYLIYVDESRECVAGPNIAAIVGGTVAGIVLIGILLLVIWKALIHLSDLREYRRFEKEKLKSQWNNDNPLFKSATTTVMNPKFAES
CYP2C19 inh: blockers of cytochrome P450 2C19 activity – biochemical, luminescence, ADME assay, primary screen; P33261; CYP2C19 Supersomes, luciferin-H EGE luminescence, 30 min; inhibition, % at 5 µM; 96,000 tested, 21% active;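 active means CYP2C19 inhibition above a set limit at 5 µM in the primary screen, cut at about 50% in these data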;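 further: plate controls were negative control wells for no effect and 2.5 mM tranylcypromine positive control for full effect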
CYP2C9 inhib: blockers of cytochrome P450 2C9 activity – biochemical, luminescence, ADME assay, primary screen. inhibition, % at 5 µM. 96,000 tested, 20% active. CYP2C9 Supersomes, luciferin-H conversion;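 active means blocking of liver enzyme CYP2C9 beyond about 50% at 5 µM, limit read from the data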
Mac1 fbg enh: enhancers of CD11b/CD18 adhesion to fibrinogen, primary screen, K562 cells, luminescence; Integrin beta-2 (Homo sapiens) + Integrin alpha-M (Homo sapiens), P05107+P11215; ATPlite luminescence; activation, % at 10 µM; 93,000 tested, 0.07% active;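 active means 10 µM primary screen giving 50% or more activity, confirmed by 40% or more on retest at that dose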
The depositor's hits bear a star; . = not tested or not shown. In the library only some 28% were active in any assay of this set; here they are far more common.

SMILES	CYP2C9 act	CYP2C19 activ	CD11b adhes inh	CYP2C19 inh	CYP2C9 inhib	Mac1 fbg enh
COC(=O)c1sccc1NC(=O)Cn1cnc2c1c(=O)n(C)c(=O)n2C	0.8	0.6	0	41	17	3
COc1ccc(N(C(=O)c2ccc(F)cc2)C2=CC3CCC(C2)N3C)cc1 (centres undefined)	0.9	1.4	-11	-35	12	-3
Cc1nc(C)c(C(=O)NCc2ccccc2Cl)o1	1	1	5	1	-5	0
Cc1occc1C(=O)Nc1ccc2c(c1)OCO2	1	0.5	-4	54*	4	0
CN(C)S(=O)(=O)c1ccc(C(=O)Nc2cccnc2)cc1	0.7	0.9	-8	12	27	-5
Cc1ccccc1CN1C(=O)Nc2ccccc2C(=O)N1C(C)(C)C	1	0.8	-3	18	1	1
CCc1ccc(CNCCSc2nnnn2C)cc1	0.9	0.3	15	70*	7	2
COC(=O)CN(C(=S)Nc1ccc(F)cc1)C1CC(=O)N(c2ccc(OC)cc2)C1=O (centres undefined)	0.4	0.1	-21	93*	62*	1
N#Cc1cc2c(nc1SCC(=O)N1CCOCC1)CCCCC2	1.3	1.1	-1	-14	-35	-4
Brc1ccc(-c2nn3c(Cc4ccccc4)nnc3s2)o1	0.9	0.3	2	68*	13	-5
Cc1ccc(CN(c2ccc(C(=O)NCc3ccccn3)cc2)S(C)(=O)=O)cc1	0.8	0.7	1	32	25	-2
CCOc1cc(CN2CCOCC2)cc(C(C)=O)c1	0.9	0.7	-9	31	6	-2
CCn1c(Cc2cccs2)nnc1SCC(=O)Nc1ccc(OC)c(OC)c1	1.2	1.2	-13	-23	-25	4
CCCc1cc(N2CCN(C(=O)c3ccco3)CC2)n2c(nc3ccccc32)c1C#N	0.2	0.8	-7	18	76*	-2
COc1ccc(CCNC(=O)c2nc3ncccn3n2)cc1OC	0.9	1	-21	5	10	0
CC(C)(C)c1ccc(S(=O)(=O)NCCc2ccncc2)cc1	0.1	0	18	100*	92*	-7
COc1ccc2[nH]c(=O)c(CN(C(=O)c3ccco3)C3CCCCC3)cc2c1	0.7	0.9	8	15	29	-4
c1cnc2c(SCc3ccc(-c4nnco4)cc3)cccc2c1	0.4	0.1	4	86*	62*	-2
CCCNC(=O)NC(=O)CSc1nnc(-c2ccncc2)n1CC	0.7	0.1	-2	95*	28	-4
CCC1Oc2ccc(C)cc2N(CC(=O)NCCN2C(C)CCCC2C)C1=O (centres undefined)	1.1	1	2	-1	-8	-1
CC(C)CN(C(=O)c1nn(C)c(=O)c2ccccc12)c1nc2ccccc2s1	0.2	0.5	15	53*	77*	12
COCCNC(=O)C(OC(=O)CC1Sc2ccccc2NC1=O)c1ccncc1 (centres undefined)	0.1	0.2	-8	83*	87*	2
CCOC(=O)c1c(NC(=O)C2CCN(S(=O)(=O)c3cccs3)CC2)sc(C)c1C	0.7	0.6	-3	39	35	-1
CC(=O)Nc1ccc(NC(=O)c2ccccc2CC[N+](=O)[O-])cc1	1	1.1	7	-10	-5	-4
COc1ccc(CN(C)CC(=O)Nc2ccc(Cl)cc2C(F)(F)F)c(OC)c1	.	.	34	.	.	1
SMILES	CYP2C9 act	CYP2C19 activ	CD11b adhes inh	CYP2C19 inh	CYP2C9 inhib	Mac1 fbg enh
CC(C)(C)NC(=O)Cn1c(-c2nonc2N)nc2ccccc21	0.2	0.4	-3	62*	76*	-2
CC(=O)Nc1nc(=S)ss1	0.9	1.1	9	-10	12	-3
CCCCN(CC)C(=O)c1ccc(Cl)c(Cl)c1	1	0.2	-56	84*	1	10
COc1ccc(NC(=O)CN(c2ccc(C(C)C)cc2)S(=O)(=O)c2c(C)noc2C)cc1OC	1	0.5	-13	52*	2	5
Cc1oc(CC(C)C)c(CN)c1C(=O)O	0.9	1	-4	5	8	-7
Cc1cc(C)c2c(n1)nn1c(C)c(CCC(=O)NCc3ccco3)c(C)nc21	1	1.1	-3	-10	-1	-2
O=C(Cc1ccccc1)Nc1cccc(N2CCCC2)c1	0.2	0.7	.	26	77*	.
COc1cccc(CNC(=O)Cn2cc3c(n2)CCCC3)c1	1.2	0.3	0	70*	-22	-4
COc1ccc(CNC(=O)CSc2nnc(Cn3nnc4ccccc43)n2C)cc1	1	0.8	-2	18	2	-6
CC(C)CC(c1nnnn1C(C)C)N1CCN(c2ccccc2)CC1 (centres undefined)	0.3	0.8	.	22	68*	.
CNC(=S)N1N=C(c2ccc(C)cc2)CC1c1ccc(OC)cc1 (centres undefined)	0.1	0.2	.	77*	93*	.
CC(C)CC(=O)NC(=S)Nc1ccc(NC(=O)c2cccs2)cc1	0.9	0.9	16	6	12	-2
O=C1CNC(=O)/C1=C/c1ccc(O)cc1	1	0.9	.	14	3	.
CC(CCc1ccccc1)NCc1ccncc1 (centres undefined)	0.2	0	57	96*	83*	0
Cc1cc(C(=O)Nc2sc3c(c2C#N)CCC(C)C3)no1 (centres undefined)	0.2	0.9	-11	6	76*	4
Cc1ccc2nc(/C(C#N)=C\c3cc(C)n(-c4cccc([N+](=O)[O-])c4)c3C)[nH]c2c1	0.2	0.5	-10	48	84*	-4
CCCN(CCC)C1=N/C(=C\c2ccco2)C(=O)N1c1ccccc1	0.3	0.4	-1	64*	71*	-3
CC1CC(C)CN(C(=O)CCCn2c(=S)[nH]c3ccccc3c2=O)C1 (centres undefined)	0.6	0.1	6	85*	39	-3
CCCN1C2=NCCN2c2cc(C)c(C)cc21	1	1.1	8	-6	3	-2
CC1=C(C(=O)OCc2ccccc2)C(c2ccc(C)o2)C2=C(CCCC2=O)N1 (centres undefined)	0.3	0.3	3	69*	70*	0

Bioassay records as filed in PubChem BioAssay.
